{
  "source": "PubChem BioAssay AID1159580",
  "about": "(chemical genetic matrix, 2015)",
  "test": "chemical genetic growth profiling, strain panel (AID 1159580);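 also: tested at 20 µM; growth read once vehicle control cultures reached saturation at 30 °C; 1 = growth at the plate median or of vehicle wells; lower values mean less growth of the strain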",
  "conditions": "S. cerevisiae deletion strains, growth OD",
  "key": {"[1]": {"conditions": "locus YAL013W, strain DEP1, stronger effect = lower value"}, "[2]": {"conditions": "locus YAL040C, strain CLN3, stronger effect = lower value"}, "[3]": {"conditions": "locus YER002W, strain NOP16, stronger effect = lower value"}, "[4]": {"conditions": "locus YMR263W, strain SAP30, stronger effect = lower value"}, "[5]": {"conditions": "locus YNL175C, strain NOP13, stronger effect = lower value"}, "[6]": {"conditions": "locus YNL197C, strain WHI3, stronger effect = lower value"}, "[7]": {"conditions": "locus YNL224C, strain SQS1, stronger effect = lower value"}, "[8]": {"conditions": "locus YOR083W, strain WHI5 (second series), stronger effect = lower value"}, "[9]": {"conditions": "locus YPL241C, strain CIN2, stronger effect = lower value"}, "[10]": {"conditions": "locus YGR078C, strain PAC10, stronger effect = lower value"}, "[11]": {"conditions": "locus YJR075W, strain HOC1, stronger effect = lower value"}, "[12]": {"conditions": "locus YNL153C, strain GIM3, stronger effect = lower value"}, "[13]": {"conditions": "locus YNL322C, strain KRE1, stronger effect = lower value"}},
  "note": "Screen size: about 5,500 compounds; about 2,000 (36%) were called active. Inconclusive results (about 18%) are left out. Rule as the data show it: active = normalized growth mostly below about 0.91 (no sharp cut-off); inconclusive = no clear call, values can overlap the other calls; inactive = mostly above about 0.92. The list shows a part of the results.",
  "data": [
    {"smiles": "CN1CCCC1CCOC(C)(c1ccccc1)c1ccc(Cl)cc1", "note": "(centres undefined)", "values": [
      {"measurement": "normalized growth", "setting": "[1]", "result": "0.981 (inactive)"},
      {"measurement": "normalized growth", "setting": "[2]", "result": "0.986 (inactive)"},
      {"measurement": "normalized growth", "setting": "locus YCL061C, strain MRC1 (second series), stronger effect = lower value", "result": "0.982 (inactive)"},
      {"measurement": "normalized growth", "setting": "locus YDR363W, strain ESC2, stronger effect = lower value", "result": "0.983 (inactive)"},
      {"measurement": "normalized growth", "setting": "[3]", "result": "1 (inactive)"},
      {"measurement": "normalized growth", "setting": "locus YGR229C, strain SMI1, stronger effect = lower value", "result": "0.714 (active)"},
      {"measurement": "normalized growth", "setting": "[4]", "result": "0.955 (inactive)"},
      {"measurement": "normalized growth", "setting": "[5]", "result": "0.995 (inactive)"},
      {"measurement": "normalized growth", "setting": "[6]", "result": "1.03 (inactive)"},
      {"measurement": "normalized growth", "setting": "[7]", "result": "1.01 (inactive)"},
      {"measurement": "normalized growth", "setting": "[8]", "result": "0.986 (inactive)"},
      {"measurement": "normalized growth", "setting": "[9]", "result": "0.996 (inactive)"}
    ]},
    {"smiles": "Brc1ccc([C@H]2CN3CCSC3=N2)cc1", "values": [
      {"measurement": "normalized growth", "setting": "[2]", "result": "1.01 (inactive)"},
      {"measurement": "normalized growth", "setting": "[3]", "result": "1.03 (inactive)"},
      {"measurement": "normalized growth", "setting": "[10]", "result": "1.02 (inactive)"},
      {"measurement": "normalized growth", "setting": "[11]", "result": "0.983 (inactive)"},
      {"measurement": "normalized growth", "setting": "[12]", "result": "0.997 (inactive)"},
      {"measurement": "normalized growth", "setting": "[5]", "result": "1.01 (inactive)"},
      {"measurement": "normalized growth", "setting": "[6]", "result": "1.01 (inactive)"},
      {"measurement": "normalized growth", "setting": "[7]", "result": "1.01 (inactive)"},
      {"measurement": "normalized growth", "setting": "[13]", "result": "0.997 (inactive)"},
      {"measurement": "normalized growth", "setting": "[8]", "result": "1.02 (inactive)"}
    ]},
    {"smiles": "Brc1cccc(C=NCc2ccccc2)c1", "values": [
      {"measurement": "normalized growth", "setting": "[1]", "result": "0.87 (active)"},
      {"measurement": "normalized growth", "setting": "locus YBR229C, strain ROT2, stronger effect = lower value", "result": "0.843 (active)"},
      {"measurement": "normalized growth", "setting": "locus YDL101C, strain DUN1, stronger effect = lower value", "result": "0.888 (active)"},
      {"measurement": "normalized growth", "setting": "locus YDL134C, strain PPH21, stronger effect = lower value", "result": "0.765 (active)"},
      {"measurement": "normalized growth", "setting": "locus YDR150W, strain NUM1, stronger effect = lower value", "result": "0.932 (inactive)"},
      {"measurement": "normalized growth", "setting": "locus YEL061C, strain CIN8, stronger effect = lower value", "result": "0.621 (active)"},
      {"measurement": "normalized growth", "setting": "[10]", "result": "0.847 (active)"},
      {"measurement": "normalized growth", "setting": "locus YHR030C, strain SLT2, stronger effect = lower value", "result": "0.198 (active)"},
      {"measurement": "normalized growth", "setting": "locus YHR087W, strain rtc3, stronger effect = lower value", "result": "0.788 (active)"},
      {"measurement": "normalized growth", "setting": "locus YJL187C, strain SWE1, stronger effect = lower value", "result": "0.848 (active)"},
      {"measurement": "normalized growth", "setting": "locus YJR043C, strain POL32, stronger effect = lower value", "result": "0.954 (inactive)"},
      {"measurement": "normalized growth", "setting": "[11]", "result": "0.719 (active)"},
      {"measurement": "normalized growth", "setting": "locus YLR039C, strain RIC1, stronger effect = lower value", "result": "0.242 (active)"},
      {"measurement": "normalized growth", "setting": "locus YLR058C, strain SHM2 (second series), stronger effect = lower value", "result": "0.961 (inactive)"},
      {"measurement": "normalized growth", "setting": "locus YLR085C, strain ARP6, stronger effect = lower value", "result": "0.333 (active)"},
      {"measurement": "normalized growth", "setting": "locus YLR262C, strain YPT6, stronger effect = lower value", "result": "0.23 (active)"},
      {"measurement": "normalized growth", "setting": "locus YML094W, strain GIM5, stronger effect = lower value", "result": "0.656 (active)"},
      {"measurement": "normalized growth", "setting": "locus YMR219W, strain ESC1, stronger effect = lower value", "result": "0.92 (active)"},
      {"measurement": "normalized growth", "setting": "[4]", "result": "0.883 (active)"},
      {"measurement": "normalized growth", "setting": "locus YNL128W, strain TEP1, stronger effect = lower value", "result": "0.829 (active)"},
      {"measurement": "normalized growth", "setting": "[12]", "result": "0.921 (active)"},
      {"measurement": "normalized growth", "setting": "locus YNL298W, strain CLA4 (second series), stronger effect = lower value", "result": "0.664 (active)"},
      {"measurement": "normalized growth", "setting": "[13]", "result": "0.983 (inactive)"},
      {"measurement": "normalized growth", "setting": "locus YNR030W, strain Alg12, stronger effect = lower value", "result": "0.761 (active)"},
      {"measurement": "normalized growth", "setting": "locus YPL055C, strain LGE1, stronger effect = lower value", "result": "0.825 (inactive)"},
      {"measurement": "normalized growth", "setting": "[9]", "result": "0.663 (active)"},
      {"measurement": "normalized growth", "setting": "locus YPR135W, strain CTF4, stronger effect = lower value", "result": "0.366 (active)"}
    ]}
  ]
}
